# Shown are actives, neighbours in structure and some others; about 1.6% of the full set was active somewhere.
# PABP1 MLLE inh = inhibitors of PABP1 MLLE–PAM2 peptide binding, primary screen, biochemical, fluorescence polarization, FITC-PAM2, GST-MLLE; actives 0.36% (n = 360,000); Polyadenylate-binding protein 1 (Homo sapiens), P11940; AID 588489, 2011; inhibition, % at 20 µM; in the data active means inhibition above about 35%, passing the limit was not always enough;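 further: plate controls were DMSO wells with GST-MLLE for no effect and wells lacking GST-MLLE protein for full effect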
# eIF4E-4G inh = eIF4E–eIF4G protein interaction inhibitors, primary screen, biochemical, uHTS, TR-FRET, eIF4GI fragment. Eukaryotic translation initiation factor 4E (Mus musculus) + Eukaryotic translation …. TR-FRET eIF4E-eIF4GI(517-606) binding, 2 h. inhibition, % at 21.7 µM. actives 0.37% (n = 220,000). AID 782, 2007;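 active means inhibition above about 30%, limit read from the data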;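 further: 0% = full FRET control wells and 100% = background wells lacking eIF4GI fragment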
# PERK inhibitor = block of dimerizer-induced PERK translation repression, primary screen, PERK inhibitor project, CHO PERK-DD cells, SEAP luminescence, HTS; CHO PERK-DD fusion, SEAP luminescence translation reporter; actives 0.17% (n = 220,000); Eukaryotic translation initiation factor 2-alpha kinase 3 (Homo sapiens), Q9NZJ5; inhibition, % at 5.6 µM;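 active means inhibition above the mean inhibition of all tested compounds plus 3 SD, set separately per screening campaign, cut at about 2.9% in these data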;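 further: PERK kinase domain activated by AP20187 dimerizer at 100 nM; 0% = DMSO with dimerizer and 100% = rapamycin at 8.4 µM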
# PABP polyA inh = PABP poly(A) RNA binding inhibitors, primary screen, biochemical, fluorescence polarization, uHTS. Polyadenylate-binding protein 1 (Homo sapiens), P11940. inhibition, % at 35 µM. actives 1% (n = 290,000). AID 2014, 2009;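 further: calls also rest on retests at 20 µM and on dose response follow-up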
# eIF4H FP inh = human eIF4H binding inhibitors, primary screen, translation initiation inhibitor project, biochemical, uHTS, fluorescence polarization; actives 0.94% (n = 290,000); AID 2012, 2009; eIF4H fluorescence polarization binding assay; Eukaryotic translation initiation factor 4H (Homo sapiens), Q15056; inhibition, % at 35 µM;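 further: calls also rest on retests at 20 µM and on dose response follow-up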
# The depositor's hits bear a star; ? = inconclusive; / = not tested or not shown; + = active, no number. Unless noted, how the calls were made is not given here.
SMILES,PABP1 MLLE inh,eIF4E-4G inh,PERK inhibitor,PABP polyA inh,eIF4H FP inh
C[n+]1cccc2cccc([O-])c21,26.7,9.5,1.4,47.4*,98.6
O=C(Cn1cncn1)N/N=C/c1ccncc1,-3.5,-2.0,2.8,-9.2,-10.2
COc1ccccc1/C=C/CN1CCN(c2ccccc2)CC1,2.3,-1.3,-1.0,11.5,-0.3
CC(C)(C)OC(=O)N1CCCC1C(=O)NCCc1ccccc1 (stereo not drawn),-151.6,4.9,0.3,51.6*,5.8
CC1=C(C(=O)Nc2cc(-c3cccc(F)c3)[nH]n2)C2(CCCCC2)OC1=O,6.1,2.5,-0.3,+,55.1*
O=C(CSc1ccccc1)N[C@@H](Cc1ccccc1)C(=O)O,10.2,6.3,1.1,7.0,-11.7
CCC1c2ccc(C)n2CCN1C(=O)Nc1ccccc1C(=O)OC (stereo not drawn),24.0,6.1,0.2,124.9*,131.7
COC(=O)C1=C(NC(=O)c2ccc(C)c(C)c2)CCS1,39.2*,-5.7,0.8,-0.1,1.2
CCOC1=C2CN(S(=O)(=O)c3ccc(C)cc3)[C@@H](c3ccccc3)C[C@H]2[C@H]2C(=O)N(c3ccccc3)C(=O)[C@H]2C1,48.8*,/,/,/,/
CCOC(=O)Cn1cc(C#N)c2cccc(CC)c21,-9.8,2.9,3.3*,-6.7,-7.8
O=C1OCc2cc(NC(=O)C34CC5CC(CC(C5)C3)C4)ccc21,-5.0,1.8,0.1,-3.1,-7.4
Cn1c(SCC(=O)NNC(=O)Cc2ccccc2)nnc1-c1ccccc1,-11.7,0.5,0.3,-4.9,-9.8
COc1ccccc1C(=O)NCC(=O)N/N=C/c1cc(Br)ccc1OC(=O)/C=C\c1ccco1,-10.2,1.2,0.0,-10.9,85.5
O=C(NNS(=O)(=O)c1ccccc1[N+](=O)[O-])c1cccnc1,5.8,-0.8,-0.4,-9.6,-5.2
CC(=O)N/C(=C\c1ccc(Cl)cc1)C(=O)O,-6.0,1.2,0.2,11.3,2.2
CCOC(=O)c1[nH]cnc1N=Nc1c(O)ccc2ccccc12,51.5*,7.9,0.4,-5.9,?
COc1ccc(NC(=O)CCS(=O)(=O)c2ccc(Br)s2)cc1,-1.0,/,/,23.9,91.4*
O=C(N/N=C/CCc1ccccc1)c1ccccc1,7.9,3.8,-0.8,-1.0,-4.1
COc1ccccc1N1C(=N)S/C(=C\c2ccc(-c3ccccc3C(=O)O)o2)C1=O,-88.9,17.4,1.1,4.1,58.7*
CCOc1ccccc1CN1CCN(C2CCOCC2)CC1CCO (stereo not drawn),-13.9,1.9,0.9,2.3,1.8
O=C(N/N=C\C=C\c1ccco1)c1cncc(Br)c1,-6.7,-1.8,1.4,46.3*,66.5*
CC(C)CN1C(=O)c2ccc(C(=O)Nc3ccc(O)cc3C(=O)O)cc2C1=O,-1.8,/,/,10.7,1.3
CCOC(=O)c1cc(CC)sc1/N=C/C1=C(O)CCCC1=O,13.6,17.2,2.0,+,71.9
Cc1cc(O)c(C=Nc2ccc(N3CCOCC3)cc2)c(C)c1Cl,-47.7,/,/,91.0*,58.0
O=C(Nc1cccc(C(F)(F)F)c1)c1cc[n+]([O-])cc1,-0.9,/,/,11.1,-7.7
SMILES,PABP1 MLLE inh,eIF4E-4G inh,PERK inhibitor,PABP polyA inh,eIF4H FP inh
C=CCN(CC=C)C(=S)Nc1ccc2nsnc2c1,51.6*,3.1,-0.2,-5.7,13.1
O=C(CSc1ncnc2ccccc12)Nc1ccc2c(c1)OCO2,5.0,-1.1,0.3,2.5,-5.2
CC1CC(C)CN(S(=O)(=O)N2CCCC(C(=O)NCCCN3CCCCC3C)C2)C1 (stereo not drawn),2.3,/,/,8.7,2.3
O=C(NC(=S)Nc1ccc(Cc2ccncc2)cc1)c1ccccc1,29.7,-6.3,-0.5,-3.9,-2.9
O=C(CNc1ccc(Cl)c(C(F)(F)F)c1)N1CCN(S(=O)(=O)c2ccccc2)CC1,-116.7,/,/,/,/
CCCNc1nc2ccccc2c(=O)[nH]1,11.6,2.3,0.7,6.9,-3.5
CN1C(=O)c2ccccc2NC(=O)[C@]12O[C@@H]2c1cccc(O)c1,4.4,-15.4,/,70.2,88.4*
N=C(N)SCc1ccccn1,17.4,5.1,2.4,-3.2,7.8
CCOc1ccc(/C=c2\sc3nc(-c4ccco4)nn3c2=O)cc1OCC,43.3*,-18.8,0.2,-5.8,33.3
Cc1ccc2nc(/C(C#N)=C\c3ccc(Oc4ccc(C(F)(F)F)cc4[N+](=O)[O-])cc3)[nH]c2c1,-9.5,7.6,0.3,+,76.0*
CCC(c1nnnn1Cc1ccco1)N(Cc1cc2cc(C)cc(C)c2[nH]c1=O)CC1CCCO1 (stereo not drawn),0.7,5.6,-0.1,56.2,20.0*
O=C(c1ccco1)N(CCC(c1ccccc1)c1ccco1)Cc1ccco1 (stereo not drawn),-10.3,13.2,-0.2,23.3,68.3*
O=C(NN1C(=O)/C(=C/C=C/c2ccco2)SC1=S)c1ccncc1,-0.5,37.0*,1.1,93.7*,84.4*
Cc1c([N+](=O)[O-])ccc(S(=O)(=O)N2CCC(C(N)=O)CC2)c1C,1.6,-4.2,1.9,4.4,5.5
Cc1ccc(-c2c[n+]3c(n2-c2ccccc2)CCC3)cc1,16.5,-1.6,0.5,-2.4,-9.0
N#C/C(=C/c1ccc(N2CCCCCC2)o1)c1ccc(Cl)cc1,-130.2,-5.6,-0.7,28.7,12.3
CC(=O)c1ccc(-c2ccc(/C=C(/Sc3n[nH]c(C)n3)C(=O)O)o2)cc1,-123.9,1.4,-0.7,5.7,18.5
CSc1nsc(NN)n1,41.7*,/,/,/,/
COc1ccccc1NC(=O)c1ccc(NC(=O)c2nc3nccc(C)n3n2)cc1,9.1,/,/,/,/
CCC(C)Cn1c(C(C)O)nc2ccccc21 (stereo not drawn),-4.3,-2.8,0.2,60.9,+
CC1CC(C)CN(C(=O)CCc2ccccc2)C1 (stereo not drawn),1.3,-1.0,0.1,97.2,+
Cc1ccc(N2C(=O)CC(Sc3ccccc3C(=O)O)C2=O)c([N+](=O)[O-])c1 (stereo not drawn),37.7*,2.2,2.0,15.4,2.0
CC(=O)c1ccc2c(c1)N(CCCN(C)C)c1ccccc1S2,50.2*,/,/,/,/

# Screening data: PubChem, several laboratories
